Imprint erasure: genomic imprint erasure induction. Potency, µM (top dose mostly 60.7 µM), without a hit: top-dose activity change, positive = activation, most hits filed as activators. 110,000 tested, 0.02% active. mouse ES Peg3-LacZ reporter, beta-gal luminescence, 40 h
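Each well holds 300 Peg3LacZ-Neo (maternal) female ES cells incubated 40 h at 37C, 5% CO2. LacZ is measured by BetaGlo luminescence, with AC50 and maximum efficacy derived from dose-response curves.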
IkB signaling: inhibitors of IkB signaling in ABC-DLBCL cells | 110,000 tested, 0.04% active | Potency, µM (series often up to 57.1 µM), for inactives: at the highest dose IkBa stabilization activation | ABC-DLBCL IkBa-CBG/CBR dual luciferase ratio, 4 h; response scale: scaled: untreated 0%, proteasome inhibitor 100% | AID 445; active = well fitted curve in the direction sought with a large enough effect in the signal ratio, not every such curve was filed as active; inconclusive = small, poorly fitted or top-dose-only effect, or a change in a side signal; the % refers to the signal ratio;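 note: the direction sought is a rising ratio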
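In this assay, an IκBα–CBG68 fusion accumulates when IKK-driven degradation is blocked; native CBR normalizes for cell number. OCI-Ly3 cells were treated 4 h with compound and doxycycline, then green and red light read after Chroma-Glo addition.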
p53ts 32C tox: kills p53ts cells at the permissive temperature; Potency, µM (highest dose often 46.1 µM), for the others: top-dose activity change, negative = cytotoxicity, hits mostly cytotoxic; H1299-p53A138V at 32C, ATP luminescence viability, 24 h; 130,000 tested, 0.93% active;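 note: 0% = DMSO and -100% = full killing by reference compound; nearly all actives have a fitted effect of over 55% in size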
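Cells: H1299 p53ts (A138V), 600/well, pre-incubated 16–30 h at 37C. Cpd up to 46 uM, 24 h, 32C. Readout: ATPlite luminescence, 20 min RT. Normalization: DMSO vs tamoxifen 100 uM. AC50 by Hill equation.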
p53ts 39C tox: p53ts cell cytotoxicity, nonpermissive temperature; H1299-p53A138V viability at 39C, ATP luminescence, 24 h; Potency, µM (series often up to 46.1 µM), for inactives: at the highest dose activity change, negative = cell killing, actives largely listed as cytotoxic; 130,000 tested, 1.5% active; AID 902; note: % is set by controls: 0 for no effect and ±100 for the full control effect; nearly all actives have a fitted effect of over 55% in size
The depositor's hits bear a star; ? = inconclusive; . = no result shown; [ ] = remark or other dose. Hits are enriched below; roughly 1.8% of the tested compounds scored in any of these assays. Unless noted, calls come from the whole dose curve; as a rule, active = well fitted curve in the direction sought with a large enough effect; inconclusive = small, poorly fitted or top-dose-only effect, or another doubt; inactive = no such curve, though single readings can be large; an effect the other way counts as inactive or inconclusive. Potency is the fitted concentration of half-maximal effect.

SMILES	Imprint erasure	IkB signaling	p53ts 32C tox	p53ts 39C tox
C=CC(=O)CC	31.6µM*	3.1%	8.2%[1.84 µM]	-7.6%
COc1cccc(-n2c(SCC(=O)Nc3cccc(Cl)c3)nc3c(oc4ccccc43)c2=O)c1	3.9%[10.9 µM]	?	7.9%	-11.5%
CCOC(=O)c1nc(Nc2ccc(C(=O)OC(C)C)cc2)c2ccccc2n1	-13.3%[10.9 µM]	?	-6.2%	-26.9%
O=C(O)CNC(=O)[C@H]1NC(C(F)(F)F)(C(F)(F)F)OC1(C(F)(F)F)C(F)(F)F	1.9%[10.9 µM]	-0.8%[11.4 µM]	5.1%[9.22 µM]	1.2%[9.22 µM]
Cc1cc(C)c(C)c(S(=O)(=O)NCCC(=O)O)c1C	.	.	5.4%	-9.9%
Cc1cc(C(=O)CSc2nncs2)c(C)n1-c1c(C)n(C)n(-c2ccccc2)c1=O	-0.9%	0.1%	8.2%	-15.6%
CCOc1ccccc1NC(=O)Cn1c(=O)n(CCCC(=O)NCCc2ccc(C)cc2)c(=O)c2ccccc21	4.2%[10.9 µM]	3.4%	7.7%	5.2%
CCc1cc(C(C)=O)c(O)cc1OCCCCCC(C)(C)c1nn[nH]n1	-13.8%	.	8.7%	3.4%
CCC(C(=O)NCCc1ccc(OC)c(OC)c1OC)n1nc(C)c2sc3ccccc3c2c1=O (stereo not given)	-12.6%[10.9 µM]	-2.8%	-7.9%	-28.8%
Cn1c(-c2ccc(Br)o2)nc2ccccc21	-99.1%	8.2%	7.94µM*	10µM*
O=C(Nc1ccc(N2CCOCC2)cc1)c1cnsn1	-80.0%	?	3.98µM*	5.01µM*
COc1ccc(S(=O)(=O)N(CCO)c2ccccc2CN(C)CC=Cc2ccc(Cl)cc2)cc1	-30.6%	.	.	.
Cc1ccc(NC(=O)CSc2[nH]c(=O)ncc2C)cc1	-21.4%[10.9 µM]	-2.0%	0.1µM*	10µM*
CCN(CC)CCn1c(=N)n(CC(O)COc2ccccc2C)c2ccccc21 (stereo not given)	-8.2%[10.9 µM]	?	?	15.8µM*
O=C(Cn1ncc2c3ccccc3n(Cc3ccccc3F)c2c1=O)NC1CCCCCC1	-16.5%[10.9 µM]	1.2%	-10.9%	7.94µM*
Cc1ccc(C(=O)Nc2ccccc2C(=O)NC(C(=O)O)C(C)C)cc1 (stereo not given)	.	.	?	10µM*
C[C@H]1CN(S(=O)(=O)c2cccc3cnccc23)CCN1	.	0.3%	7.7%	9.6%
CCSc1ncc(Cl)c(C(=O)Nc2ccc(S(=O)(=O)N(C)c3ccccc3)cc2)n1	-17.9%[10.9 µM]	-0.7%	6.4%	-13.4%
Cc1nnc(SCC(=O)Nc2nsc(-c3ccccc3)n2)s1	-5.4%	1.6%	13.4%	11.3%
Cc1ccc(-n2c(C)cc(C(=O)CSc3nncs3)c2C)cc1	-28.5%	?	12.6µM*	?
Cc1ccc2nc(NC(=O)c3cc(=O)c4cc(C)c(C)cc4o3)sc2c1	-10.6%[10.9 µM]	-3.5%	8.4%	8.1%
CCc1ccc(NC(=O)CSc2ccc(-c3sc(-c4ccccc4)nc3C)nn2)cc1	-10.2%[10.9 µM]	?	0.3%	-18.2%
CCOc1ccc(C(=O)NCCSc2c(C)[nH]c3ccccc23)cc1OCC	1.6%[10.9 µM]	-2.9%	9.3%	12.2%
O=C1CCCC2CCCCN12 (stereo not given)	0.8%[97.3 µM]	.	.	.
Oc1c(C(Nc2nc3ccccc3s2)c2ccco2)ccc2cccnc12 (stereo not given)	-34.3%	?	0.5%	?
SMILES	Imprint erasure	IkB signaling	p53ts 32C tox	p53ts 39C tox
Cc1nn(Cc2ccc(Cl)cc2Cl)c(C)c1NC(=O)CCl	.	.	17.8µM*	5.62µM*
Cc1ccc(-c2csc3ncnc(Sc4nnc(CN5CCCCCC5=O)o4)c23)cc1	-32.4%	?	25.1µM*	?
OCCNCCCOc1cccc(Cl)c1Cl	-33.9%	-0.6%	?	12.6µM*
CCCN(C(=O)c1cc2c(s1)-c1ccccc1SC2)c1ccccc1F	-9.9%[10.9 µM]	?	-3.4%	25.1µM*
COc1ccc(NC(=O)c2cc3nc(-c4ccc(C)c(C)c4)cc(C(F)(F)F)n3n2)cc1	-7.8%[10.9 µM]	11.9%	-0.9%	10µM*
C=C1CC[C@@H](O)C/C1=C/C=C1\CCC[C@]2(C)[C@@H]1CC[C@H]2[C@@H](C)CCCC(C)C	.	1.7%[11.4 µM]	.	.
c1ccc(Nc2nc(-c3cccnc3)cs2)nc1	-80.9%	?	?	15.8µM*
Cc1ccnc(Nc2nc3ccccc3o2)n1	-91.2%	?	5.01µM*	7.94µM*
O=c1cnc2cnc(N3CCNCC3)nc2n1Cc1ccc(F)cc1	-37.9%	2.4%[11.4 µM]	4.1%	3.0%
Cc1ccc2nc(-c3ccccn3)oc2c1	-90.6%	1.3%	3.16µM*	5.01µM*
CCC1(C)CC(=O)c2c(ccc3oc(C(=O)NCc4ccccc4)c(C)c23)O1 (stereo not given)	11.9%[10.9 µM]	?	-15.5%	-18.2%
Cc1ccc(NC(=O)c2c(C)oc3ccc(O)c(CN4CCCCC4)c23)c(C)c1	-5.5%[10.9 µM]	?	0.8%	-20.4%
Cc1ccccc1-c1nccc(Nc2ccc(F)cc2)n1	-4.3%	1.7%[11.4 µM]	-13.1%	-22.2%
CN(C)c1ccc(N=Nc2ccccc2C(=O)OCC(=O)N(C)c2ccccc2)cc1	.	.	10µM*	?
Cc1ccc(NC(=O)CSc2ncc(-c3ccccc3)[nH]2)cc1	-10.6%[10.9 µM]	?	7.8%	-23.3%
CSc1ccc2c(c1)N(CCC1CCCCN1C)c1ccccc1S2 (stereo not given)	-31.8%	.	.	12.6µM*
O=C(NCc1ccccc1)c1nc(S(=O)(=O)Cc2ccc(F)cc2)ncc1Cl	-24.9%[10.9 µM]	?	15.8µM*	5.01µM*
COc1ccc2nc(NCc3ccccc3)[nH]c2c1	-26.1%	3.3%	?	?
CN(C)c1ccc(-c2cc(N(C)Cc3ccco3)ncn2)cc1	-39.4%	-2.2%[11.4 µM]	12.6µM*	12.6µM*
COc1ccccc1OCCCSc1nc(-c2ccc(C(C)(C)C)cc2)nc2cc(=O)[nH]n12	-8.8%[10.9 µM]	?	80.9%	14.9%
CCCCCNC(=O)c1ccc2c(c1)nc(C)n2-c1cccc(C)c1	-8.8%[10.9 µM]	-0.9%	13.4%	20µM*
CCc1ccc(C(=O)c2cn(CC(=O)Nc3ccc4c(c3)OCO4)c3ccc(Cl)cc3c2=O)cc1	-20.9%[10.9 µM]	1.1%	-28.2%	12.6µM*
CCOc1ccc2nc(NC(=O)Nc3cccs3)sc2c1	-56.2%	?	15.8µM*	10µM*
Cc1cccc(N2CCN(c3ncnc4onc(C)c34)CC2C)c1 (stereo not given)	-11.7%[10.9 µM]	?	?	20µM*
COc1ccccc1OCC(=O)Nc1ccccn1	-92.5%	?	10µM*	7.94µM*
O=C(Cc1ccc(Cl)cc1)Nc1ccc2oc(-c3ccc(F)cc3)nc2c1	-10.9%[10.9 µM]	10.7%	-11.5%	-5.0%
Cc1ccc(-c2cn3nc(N4CCC(C(=O)Nc5ccccc5C)CC4)sc3n2)cc1	.	.	1.7%	.
O=C(CC(=O)Nc1ccccn1)Nc1ccccn1	8.2%	-0.3%	-6.9%	4.5%
